Results filed as inconclusive are left out. Active and inactive are the calls of the source. Unless noted, calls follow the shape of the dose curve; as a rule, active = well fitted curve in the direction sought with a large enough effect in the repeat runs; inconclusive = weak or mixed curves; inactive = no such curve, though single readings can be large; an effect the other way counts as inactive or inconclusive.
Tests used:
[1] = qHTS RealTime-Glo MT Cell Viability Assay in HEK293 cells - 0 hour (AID 1224880); also: top concentration of the series differs between compounds; nearly all actives have a fitted effect of over 45% in size
Summary of the method: (§1)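 Luminescence readout at each listed time point; HEK293, 600 cells/well, RealTime-Glo MT reagent added with cells; compounds pinned (23 nL in DMSO) after 5 h at 37 C; continuous culture at 37 C.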

[2] = A CellTox Green Cytotoxicity Assay to monitor cytotoxicity in HEK293 cells - 32 hour (AID 1224881); also: nearly all actives have a fitted effect of over 40% in size; also: potency is read from the fitted curve at half-maximal effect
Summary of the method: (§2)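 Read-out: fluorescence of a cell-impermeant cyanine dye staining DNA of dead cells, proportional to cytotoxicity. HEK293, 600 cells/well with reagent, compound (23 nL DMSO) added after 5 h; reads at 0, 8, 16, 24, 32, 40 h.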

[3] = A CellTox Green Cytotoxicity Assay to monitor cytotoxicity in HepG2 cells - 0 hour (AID 1224882); also: nearly all actives have a fitted effect of over 35% in size
Summary of the method: (§3)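 HepG2, 600 cells/well premixed w/ CellTox Green; 5 h settle, 37 C/5% CO2; pintool cpd add (DMSO); 37 C, 40 h; fluorescence read at 0, 8, 16, 24, 32, 40 h.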

[4] = A CellTox Green Cytotoxicity Assay to monitor cytotoxicity in HepG2 cells - 32 hour (AID 1224883); also: nearly all actives have a fitted effect of over 50% in size
Summary of the method: as §3

[5] = A CellTox Green Cytotoxicity Assay to monitor cytotoxicity in HEK293 cells - 8 hour (AID 1224884); also: nearly all actives have a fitted effect of over 35% in size
Summary of the method: as §2

[6] = qHTS RealTime-Glo MT Cell Viability Assay in HepG2 cells - 16 hour (AID 1224885); also: nearly all actives have a fitted effect of over 50% in size
Summary of the method: (§4)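 Cell number in HepG2 cultures estimated from NanoLuc luminescence generated by metabolic reduction of a prosubstrate by living cells. The homogeneous, nonlytic format allowed repeated reads at 0, 8, 16, 24, 32 and 40 h of compound exposure.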

[7] = qHTS RealTime-Glo MT Cell Viability Assay in HEK293 cells - 24 hour (AID 1224886); also: nearly all actives have a fitted effect of over 50% in size; also: potency is read from the fitted curve at half-maximal effect
Summary of the method: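 Homogeneous bioluminescent viability format in HEK293 cells (600 cells/well). Following 5 h at 37 C/5% CO2, 23 nL compound was pintooled; the signal was measured repeatedly during 40 h incubation.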

[8] = qHTS RealTime-Glo MT Cell Viability Assay in HEK293 cells - 8 hour (AID 1224887); also: nearly all actives have a fitted effect of over 50% in size; also: potency is read from the fitted curve at half-maximal effect
Summary of the method: as §1

[9] = A CellTox Green Cytotoxicity Assay to monitor cytotoxicity in HEK293 cells - 16 hour (AID 1224888); also: nearly all actives have a fitted effect of over 35% in size
Summary of the method: as §2

[10] = A CellTox Green Cytotoxicity Assay to monitor cytotoxicity in HepG2 cells - 8 hour (AID 1224890); also: nearly all actives have a fitted effect of over 45% in size
Summary of the method: as §3

[11] = qHTS assay to identify small molecule antagonists of the estrogen receptor alpha (ER-alpha) signaling pathway using the BG1 cell line in the presence of 0.1 nM 17-beta-estradiol - cell viability counter screen (AID 1259241); also: nearly all actives have a fitted effect of over 40% in size; also: potency is read from the fitted curve at half-maximal effect
Summary of the method: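 VM7Luc4E2, 4,000 cells/well, phenol red-free medium + 10% charcoal-stripped FBS; 24 hr plating; cpd + 0.1 nM E2 final, 22 hr 37C/5% CO2; CellTiter-Fluor 30 min, fluorescence.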

[12] = qHTS assay to identify small molecule antagonists of the androgen receptor (AR) signaling pathway using the MDA cell line in the presence of 0.5 nM R1881 - cell viability counter screen (AID 1259242); also: nearly all actives have a fitted effect of over 45% in size
Summary of the method: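 Live-cell protease fluorescence, CellTiter-Fluor, 30 min at 37C. Cells: MDA-kb2, 3,000/well, preincubated 5 hr. Compounds plus 0.5 nM R1881 final, 16 hr, 37C, 0% CO2.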

[13] = target: Estrogen receptor (Homo sapiens) (UniProt P03372); assay: qHTS assay to identify small molecule antagonists of the estrogen receptor alpha (ER-alpha) signaling pathway using the BG1 cell line in the presence of 0.1 nM 17-beta-estradiol (AID 1259244); also: nearly all actives have a fitted effect of over 50% in size; also: potency is read from the fitted curve at half-maximal effect
Chain of Estrogen receptor (Homo sapiens) (P03372 whole entry, looked up): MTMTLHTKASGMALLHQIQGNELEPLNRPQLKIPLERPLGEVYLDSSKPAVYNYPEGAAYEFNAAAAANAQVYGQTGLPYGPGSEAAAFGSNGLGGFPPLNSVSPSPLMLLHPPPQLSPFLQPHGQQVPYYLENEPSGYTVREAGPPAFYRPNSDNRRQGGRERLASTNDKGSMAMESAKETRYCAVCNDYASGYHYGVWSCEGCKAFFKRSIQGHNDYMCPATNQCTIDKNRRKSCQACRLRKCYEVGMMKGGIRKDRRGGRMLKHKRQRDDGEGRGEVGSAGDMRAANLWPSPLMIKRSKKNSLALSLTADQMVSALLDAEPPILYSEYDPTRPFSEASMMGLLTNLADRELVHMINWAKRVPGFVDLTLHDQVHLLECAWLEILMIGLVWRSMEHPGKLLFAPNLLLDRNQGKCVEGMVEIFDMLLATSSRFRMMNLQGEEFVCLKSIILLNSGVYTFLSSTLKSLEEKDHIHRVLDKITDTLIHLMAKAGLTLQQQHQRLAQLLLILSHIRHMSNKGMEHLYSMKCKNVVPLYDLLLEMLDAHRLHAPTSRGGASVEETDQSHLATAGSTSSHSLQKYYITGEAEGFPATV
Summary of the method: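 Luminescence after ONE-Glo (30 min, room temperature) measured ERE-luciferase activity in VM7Luc4E2 cells treated 22 h with compound and 0.1 nM final 17beta-estradiol as stimulator.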

[14] = qHTS assay to identify small molecule phospholipidosis (PLD) inducers (AID 1259344; active = well fitted curve in the direction sought with a large enough effect; an effect the other way counts as inactive or inconclusive)
Summary of the method: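 After 4 h attachment on collagen I, HepG2 cells were dosed with compound alongside LipidTOX Red, kept 24 h at 37 C, fixed, and imaged for lamellar phospholipid pits.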

[15] = qHTS assay to identify small molecule HDAC inhibitors (AID 1259364); also: potency is read from the fitted curve at half-maximal effect;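 also: wild-type HCT-116 cells with endogenous class I/II HDAC activity; nearly all actives have a fitted effect of over 45% in size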
Summary of the method: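 HCT-116 (wild type), 1,500 cells/well, overnight; compound 2 hr 37C 5% CO2; HDAC-Glo I/II reagent 30 min RT; luminescence readout.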

[16] = qHTS assay to identify small molecule HDAC inhibitors - cell viability counter screen (AID 1259365)
Summary of the method: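 Luminescence from CellTiter-Glo, developed 30min at room temperature, reports viability of wild-type HCT-116 cells treated 2hr with compounds at 37 C and 5% CO2 after overnight plating.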

[17] = qHTS assay to identify small molecule agonists of the sonic hedgehog signaling (Shh) pathway - cell viability counter screen (AID 1259366); also: nearly all actives have a fitted effect of over 50% in size
Summary of the method: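 Cytotoxicity counter screen run in the same wells as the Shh reporter assay. NIH/3T3 cells carrying a Gli1 response element–driven luciferase were treated with DMSO-dissolved compounds for 24hr, and live-cell protease activity was measured with CellTiter-Fluor.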

[18] = qHTS assay to identify small molecule antagonists of the sonic hedgehog signaling (Shh) pathway - cell viability counter screen (AID 1259367); also: nearly all actives have a fitted effect of over 55% in size
Summary of the method: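 Conditioned medium drove Shh signaling in 3T3 Gli1-Luc cells exposed to compounds at 37C and 5% CO2. Viability was determined from CellTiter-Fluor fluorescence, with reagent incubated 1 hr after 23 hr of treatment.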

[19] = qHTS RealTime-Glo MT Cell Viability Assay in HepG2 cells - 0 hour (AID 1224889); also: nearly all actives have a fitted effect of over 50% in size
Summary of the method: as §4

[20] = target: Androgen receptor (Homo sapiens) (UniProt P10275); assay: qHTS assay to identify small molecule antagonists of the androgen receptor (AR) signaling pathway using the MDA cell line in the presence of 0.5 nM R1881 (AID 1259243); also: nearly all actives have a fitted effect of over 50% in size; also: potency is read from the fitted curve at half-maximal effect
Chain of Androgen receptor (Homo sapiens) (P10275 whole entry, looked up): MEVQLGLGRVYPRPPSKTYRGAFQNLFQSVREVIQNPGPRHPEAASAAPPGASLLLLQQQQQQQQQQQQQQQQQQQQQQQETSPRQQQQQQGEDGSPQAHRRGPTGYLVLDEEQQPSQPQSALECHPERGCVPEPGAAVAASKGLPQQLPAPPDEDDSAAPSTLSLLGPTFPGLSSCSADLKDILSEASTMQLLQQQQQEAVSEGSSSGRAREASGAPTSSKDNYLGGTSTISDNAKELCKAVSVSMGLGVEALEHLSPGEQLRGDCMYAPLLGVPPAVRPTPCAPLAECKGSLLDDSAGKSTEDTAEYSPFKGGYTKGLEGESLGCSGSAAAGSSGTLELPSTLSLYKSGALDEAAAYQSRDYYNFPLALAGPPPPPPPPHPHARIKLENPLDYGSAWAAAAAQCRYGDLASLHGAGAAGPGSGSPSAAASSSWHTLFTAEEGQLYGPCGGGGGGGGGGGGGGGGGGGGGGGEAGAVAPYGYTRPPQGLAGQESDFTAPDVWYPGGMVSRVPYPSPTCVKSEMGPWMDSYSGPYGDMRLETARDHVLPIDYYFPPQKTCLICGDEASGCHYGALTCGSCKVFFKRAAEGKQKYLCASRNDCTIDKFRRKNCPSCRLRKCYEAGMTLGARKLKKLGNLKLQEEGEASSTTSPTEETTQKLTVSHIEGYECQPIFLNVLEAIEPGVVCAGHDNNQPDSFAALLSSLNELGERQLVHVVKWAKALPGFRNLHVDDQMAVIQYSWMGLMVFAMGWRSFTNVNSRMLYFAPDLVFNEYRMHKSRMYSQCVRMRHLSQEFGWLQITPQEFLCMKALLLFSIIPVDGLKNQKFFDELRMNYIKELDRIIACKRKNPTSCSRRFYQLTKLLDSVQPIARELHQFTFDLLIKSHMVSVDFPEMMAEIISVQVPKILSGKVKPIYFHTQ
Summary of the method: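 MDA-kb2, MMTV-luc (AR/GR elements); 3,000 cells/well; cpd + 0.5 nM R1881 final; 16 hr 37C, 0% CO2; ONE-Glo 30 min RT; luminescence.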

Measured: Potency

CCOC(C)=O
inactive: [1] | [2] | [3] | [4] | [5] | [6] | [7] | [8] | [9] | [10] | [11] | [12] | [13] | [14] | [15] | [16] | [17] | [18]

c1ccc2c(c1)CCc1ccccc1N2
inactive: [1] | [3] | [4] | [5] | [6] | [7] | [8] | [9] | [19] | [10] | [11] | [12] | [16] | [18]
active: [2] 49.2 µM

O=C(CCCN1CC=C(n2c(=O)[nH]c3ccccc32)CC1)c1ccc(F)cc1
inactive: [1] | [2] | [3] | [4] | [5] | [6] | [9] | [10] | [11] | [12] | [14] | [15] | [17] | [18]
active: [7] 10.7 µM | [8] 16.9 µM

CN1C(C(=O)Nc2ccccn2)=C(O)c2sccc2S1(=O)=O
inactive: [1] | [2] | [3] | [4] | [5] | [6] | [7] | [8] | [19] | [10] | [11] | [12] | [15] | [16] | [17] | [18]

CC(C)=CCC/C(C)=C/CC/C(C)=C/C(=O)OCC(=O)[C@@]1(O)CC[C@H]2[C@@H]3CCC4=CC(=O)C=C[C@]4(C)[C@H]3[C@@H](O)C[C@@]21C
active: [7] 4.25 µM | [8] 6.01 µM
inactive: [1] | [2] | [3] | [4] | [5] | [9] | [19] | [10] | [20] | [15] | [16] | [17] | [18]

CCc1ccccc1
inactive: [1] | [2] | [3] | [4] | [5] | [6] | [7] | [8] | [10] | [11] | [12] | [13] | [15] | [16] | [17] | [18]

Clc1ccc(Nc2nnc(Cc3ccncc3)c3ccccc23)cc1
inactive: [1] | [2] | [3] | [4] | [5] | [9] | [19] | [10] | [11] | [12] | [14] | [15] | [16]

Cc1ccc2c(Br)cc(Br)c(O)c2n1
inactive: [1] | [2] | [3] | [4] | [5] | [6] | [8] | [9] | [19] | [10] | [11] | [12] | [14] | [15] | [16] | [18]

O=[N+]([O-])c1ccc(O/N=C/c2cc(Br)c(O)c(Br)c2)c([N+](=O)[O-])c1
inactive: [1] | [2] | [3] | [4] | [5] | [6] | [9] | [19] | [10] | [16]
active: [7] 48.7 µM | [11] 24.2 µM | [13] 30.5 µM

CN1CCCN=C1COC(=O)C(O)(c1ccccc1)C1CCCCC1 (stereo not given)
inactive: [1] | [2] | [3] | [4] | [5] | [6] | [8] | [9] | [10] | [11] | [12] | [13] | [15] | [16] | [17] | [18]

COc1ccccc1NC(=O)c1cc2ccccc2cc1O
active: [7] 34.7 µM | [8] 34.7 µM | [20] 30.6 µM | [13] 43.3 µM | [15] 24.3 µM
inactive: [1] | [2] | [3] | [4] | [5] | [19] | [10] | [11] | [12] | [16] | [18]

CC(=O)N/N=C/c1ccc([N+](=O)[O-])o1
inactive: [1] | [2] | [3] | [4] | [5] | [6] | [8] | [9] | [19] | [10] | [11] | [12] | [14] | [15] | [16] | [18]

CCOC(=O)c1ccc(I)cc1
inactive: [1] | [3] | [4] | [5] | [6] | [19] | [10] | [11] | [12] | [13] | [15] | [16] | [17] | [18]
active: [2] 35 µM

CCCCCCC(C)(C)C(=O)O
inactive: [1] | [2] | [3] | [4] | [6] | [7] | [8] | [9] | [10] | [11] | [12] | [20] | [13] | [15] | [17] | [18]

COc1cc(C(=O)NCCCCCC(=O)O)cc(OC)c1OC
inactive: [1] | [2] | [3] | [5] | [6] | [7] | [8] | [9] | [19] | [10] | [11] | [12] | [13] | [14] | [15] | [16] | [17] | [18]
